MRP1 act = activators of MRP-1 | H69AR cells + doxorubicin, viability rescue, CellTiter-Glo | viability increase, % at 10 µM | actives 0.61% (n = 140,000) | AID 799;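 active = viability gain under doxorubicin at or above a set limit, the compound median plus 3 SD, cut at about 4.7% in these data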;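 note: MRP-1 overexpressing cells given doxorubicin 25 µM after compound pretreatment; 18-22 h compound pretreatment then 72 h with doxorubicin before readout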
CYP2C9 activ = increases human cytochrome P450 2C9 activity; P11712; recombinant CYP2C9, luciferin-H conversion, luminescence; stronger effect = higher value; factor 1 = untreated enzyme, 0 = blocked; activation factor at 5 µM; actives 1.4% (n = 96,000); AID 1024;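 active = activation factor of 2 or more for CYP2C9 at a 5 µM dose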
Target sequence (P11712 whole entry, looked up): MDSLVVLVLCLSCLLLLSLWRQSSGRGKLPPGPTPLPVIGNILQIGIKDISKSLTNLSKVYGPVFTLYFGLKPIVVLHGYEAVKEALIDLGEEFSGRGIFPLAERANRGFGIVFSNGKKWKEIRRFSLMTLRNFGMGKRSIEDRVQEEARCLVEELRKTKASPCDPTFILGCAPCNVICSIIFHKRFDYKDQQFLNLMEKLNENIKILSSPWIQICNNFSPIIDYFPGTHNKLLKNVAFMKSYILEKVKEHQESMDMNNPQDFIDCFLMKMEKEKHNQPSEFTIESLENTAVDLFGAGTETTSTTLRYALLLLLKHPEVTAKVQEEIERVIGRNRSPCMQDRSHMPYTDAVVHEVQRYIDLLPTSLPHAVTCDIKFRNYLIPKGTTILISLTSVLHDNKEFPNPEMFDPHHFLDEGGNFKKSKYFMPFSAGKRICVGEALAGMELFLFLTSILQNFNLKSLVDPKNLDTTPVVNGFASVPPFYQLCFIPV
CYP2C19 inh = human CYP2C19 inhibition. P33261. CYP2C19 Supersomes, luciferin-H EGE luminescence, 30 min. inhibition, % at 5 µM. actives 21% (n = 96,000). AID 778;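 active = CYP2C19 inhibition above a set limit at 5 µM in the primary screen, cut at about 50% in these data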
CYP2C19 activ = activators of human cytochrome P450 2C19; P33261; recombinant CYP2C19, luciferin-H EGE luminescence; stronger effect = higher value; 0 = fully inhibited enzyme, 1 = untreated enzyme; activation factor at 5 µM; 96,000 tested, under 10 active; AID 1025;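 active = activation factor of at least 2 at 5 µM in the primary screen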
CYP2C9 inhib = blocks human cytochrome P450 2C9; P11712; CYP2C9 Supersomes, luciferin-H conversion, luminescence; actives 20% (n = 96,000); AID 777; inhibition, % at 5 µM;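 active = blocking of liver enzyme CYP2C9 beyond about 50% at 5 µM, limit read from the data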
MRP resist rev = reverses drug resistance mediated by MRP | actives 0.04% (n = 85,000) | AID 602 | differential viability (reversal), % at 10 µM | H69AR cells + 2 uM doxorubicin, CellTiter-Glo, 72 h;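 active = viability drop by adding the cancer drug above about 55%, with treated viability meeting a 40% cutoff, limit read from the data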;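 note: larger differential means the compound sensitizes cells more to doxorubicin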
Large screens that a line does not name were inactive. An excerpt weighted towards active compounds, which were near 21% of everything screened.

COc1cc(/C=N/NC(=S)Nc2cccc(C(=O)O)c2)cc(OC)c1OC	MRP1 act 4.8 (no result: CYP2C9 activ, CYP2C19 inh, CYP2C19 activ, CYP2C9 inhib, MRP resist rev)
Cc1ccc(CN2CN(S(=O)(=O)c3cccs3)c3nc4ccccc4nc32)cc1	CYP2C9 inhib 56 (no result: MRP resist rev)
CC(=O)Nc1ccc(N2C(=O)CC(c3ccccc3)CC2=O)cc1	none (no result: MRP resist rev)
Nn1c(SCc2cccc(Oc3ccccc3)c2)nnc1C(F)(F)F	none (no result: CYP2C9 activ, CYP2C19 inh, CYP2C19 activ, CYP2C9 inhib, MRP resist rev)
O=C(C1CCCCC1)N1CCN=C1SCc1cccnc1	CYP2C19 inh 95.3
CCOC(=O)c1c(NC(=O)CSc2nnnn2-c2ccccc2)sc2c1CCC(C)C2 (centres undefined)	CYP2C9 inhib 81
COc1ccc(/C=N/n2cnnc2SCc2ccccc2)cc1	none
O=C(N1CCN(c2ccccc2)CC1)C12CC3CC(CC(C3)C1)C2	CYP2C19 inh 80.7, CYP2C9 inhib 66.6
O=C(COC(=O)CCC(=O)c1ccc(Cl)cc1)NCC1CCCO1 (centres undefined)	CYP2C19 inh 59
CCn1cc(Br)c(C(=O)N2CCN(c3ccccc3)CC2)n1	CYP2C9 activ 2.1, CYP2C19 inh 85
Cc1nnc(SCC(=O)Nc2nccs2)[nH]c1=O	none
CCOc1ccc(NC(=S)N2CCc3cc(OC)c(OC)cc3C2COc2ccc3c(C)cc(=O)oc3c2)cc1 (centres undefined)	none (no result: CYP2C9 activ, CYP2C19 inh, CYP2C19 activ, CYP2C9 inhib, MRP resist rev)
Cn1cnnc1SCC(=O)c1cc2ccccc2oc1=O	none
O=C(O)c1ccc(Cl)c(S(=O)(=O)NCC2CCCO2)c1 (centres undefined)	none (no result: MRP resist rev)
CC(=O)NC(CC(=O)Nc1cccc(S(=O)(=O)N2CCCCC2)c1)c1ccccc1 (centres undefined)	none
CCN(CCCNC(=O)c1c(C)cc(=O)oc1C)c1cccc(C)c1	CYP2C19 inh 92, CYP2C9 inhib 72
COc1cc(C)c(C(C)C)cc1S(=O)(=O)N1CCOCC1	CYP2C9 activ 2
c1coc(-c2nc3nc4ccccc4nc3n2-c2ccc3c(c2)OCCO3)c1	CYP2C9 inhib 63.5
CN(C)CCOC(C)(c1ccccc1)c1ccccn1 (centres undefined)	none (no result: CYP2C9 activ, CYP2C19 inh, CYP2C19 activ, CYP2C9 inhib)
CC/C(=N\NS(C)(=O)=O)c1ccccc1	none
CCn1cnc2cc(NCc3ccc(C)cc3)ccc21	CYP2C19 inh 75
N=C1C(c2nc3ccccc3s2)=C(O)CN1Cc1ccccc1	none (no result: CYP2C9 activ, CYP2C19 inh, CYP2C19 activ, CYP2C9 inhib)
CCOC(=O)C1=C(c2ccccc2)N=C2SCC(=O)N2C1c1cccc(OC)c1 (centres undefined)	CYP2C19 inh 87.1, CYP2C9 inhib 54.2
CSc1cccc(NC(=O)CN(c2ccc(C)cc2C)S(C)(=O)=O)c1	CYP2C19 inh 94.6, CYP2C9 inhib 62.1
COC(=O)c1cc(O)c(OCc2ccccc2)c(O)c1	CYP2C19 inh 95, CYP2C9 inhib 91
COc1ccc(Br)cc1CN(C)CC(=O)Nc1c(Cl)cccc1Cl	none (no result: CYP2C9 activ, CYP2C19 inh, CYP2C19 activ, CYP2C9 inhib, MRP resist rev)
CCS(=O)(=O)N1CCCC(C(=O)NCCN(C)Cc2ccccc2)C1 (centres undefined)	none
CCOC(=O)c1c(C=O)c(C)n(Cc2ccccc2)c1C	CYP2C9 inhib 69.9
CN(CCOc1ccc(-c2ccn(S(=O)(=O)c3c(Cl)cccc3Cl)n2)cc1)c1ccccn1	none (no result: MRP resist rev)
O=C(c1ccccc1)c1cc2ccc(O)cc2oc1=O	CYP2C19 inh 93, CYP2C9 inhib 80
CC(=O)Nc1ccc(-c2cc(NC(C)=O)n(-c3ccccc3)n2)cc1	none
Cc1ccccc1NC(=O)Cn1cnc2c(oc3ccccc32)c1=O	CYP2C19 inh 63.8, CYP2C9 inhib 59.0
CN(C)S(=O)(=O)c1ccc(Cl)c(C(=O)NCc2ccco2)c1	none
CCCCN1C(=O)C2NN=C(C(=O)OC)C2C1=O (centres undefined)	none
Cc1ccccc1OCC(=O)NCC1CCCO1 (centres undefined)	none
CCc1c(C)sc(NC(=O)OC)c1C(=O)N1CCCCC1	CYP2C19 inh 52.5
COc1ccc(CC(NC(C)=O)C(=O)NC2CCN(c3nc(C)cc(C)c3C#N)CC2)c(OC)c1 (centres undefined)	CYP2C19 inh 86, CYP2C9 inhib 55
O=C(Nc1ccc(Cl)cc1)c1csc(-c2ccccc2)n1	none (no result: MRP resist rev)
COc1ccc(NC(=O)CSc2nc3c(c(=O)[nH]2)CCC3)cc1OC	none (no result: MRP resist rev)
Cc1ccc2cc(CN(Cc3ccccc3)Cc3nnnn3C3CCCC3)c(=O)[nH]c2c1	CYP2C19 inh 87, CYP2C9 inhib 82
COc1ccc(C2=NOC3(CC(=O)N(c4ccc5ccccc5c4)C3=O)C2)c(OC)c1 (centres undefined)	none (no result: MRP resist rev)
CCN(CC)c1ccc(NC(=O)Nc2ccc(C(C)=O)cc2)cc1	none
CO/N=C/NC(=O)N1OC[C@@H]2COc3ccc4ccccc4c3[C@@H]21	CYP2C19 inh 57
